Some test systems named below: NCI-H23 lung; NCI-H226 lung; NCI-H322M lung; HOP-62 NSCLC; NCI-H460 lung; HOP-92 NSCLC; NCI-H522 lung; A549/ATCC NSCLC; 786-0 renal; COLO 205 colon; DU-145 prostate; K-562 leukemia; MALME-3M melanoma; MDA-MB-231 breast; SF-268 CNS; SF-295 CNS; SF-539 CNS; UACC-257 melanoma; M14 melanoma.
Common to all, as to test: NCI-60 one-dose screen, 48 h (100 = growth as untreated, 0 = no growth, -100 = all killed)
Holding throughout (conditions): 10 µM

SMILES strings stand for the structures. About 83,000 compounds went through this panel and 20% of them were active in at least one assay; those are over-represented in the sample as a whole.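 Treatment: one concentration, 48 hours, 96-well format. Scoring: percent growth, with anything below 10 considered active.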 A number with no mark means an inactive call. The source made the active and inactive calls.

Turning to `CCOC(=O)C1=C(N)N(c2ccc(C)cc2)C2=C(C(=O)CC(C)(C)C2)C1c1ccccc1OC` (configuration not stated), the growth is 109% in the assay on NCI-H23 lung; 99.7% with NCI-H226 lung; 93.4% with NCI-H322M lung; 106% in the assay on HOP-62 NSCLC; 111% in the assay on NCI-H460 lung; 117% in the assay with HOP-92 NSCLC. The growth was 97.6% in the assay with NCI-H522 lung; 107% in the assay on A549/ATCC NSCLC; 99.6% in the assay with 786-0 renal; 134% in the assay with COLO 205 colon; 107% in the assay with DU-145 prostate; 98.4% in the assay with K-562 leukemia. Besides, the growth in the assay on MALME-3M melanoma is 93.4%; with MDA-MB-231 breast it was 95.5%; in the assay on SF-268 CNS, 100%; with SF-295 CNS, 91%; with SF-539 CNS it was 101%; in the assay on UACC-257 melanoma, 104%. Besides, the growth in the assay on M14 melanoma is 112%.

`Cc1noc2c(Cc3ccccc3)nn(CC(=O)N/N=C/c3ccc(F)cc3)c(=O)c12`: the growth in the assay on NCI-H23 lung is 78.4%; in the assay with NCI-H226 lung, 29%; with NCI-H322M lung, 84.6%; in the assay on HOP-62 NSCLC, 14.7%; in the assay with NCI-H460 lung, 28.9%; in the assay on HOP-92 NSCLC, -12.7% (active). Further, the growth was 85.8% in the assay on NCI-H522 lung; 45.3% in the assay with A549/ATCC NSCLC; -2.13% (active) with 786-0 renal; 72.5% in the assay with COLO 205 colon; 65.2% in the assay with DU-145 prostate; 96.7% in the assay on K-562 leukemia. Also, the growth is -1.4% (active) in the assay on MALME-3M melanoma; 44.3% in the assay on MDA-MB-231 breast; 62.6% with SF-268 CNS; 25.9% with SF-295 CNS; 66.9% in the assay with SF-539 CNS; 67.4% in the assay on UACC-257 melanoma. Besides, in the assay on M14 melanoma, the growth was 66.1%.

On to `COc1ccc2c(c1)N=C(C(=O)O)/C2=C/c1sc(Nc2ccc(O)cc2)nc1O`, for which the growth is 71.6% in the assay on NCI-H23 lung; 54.8% in the assay on NCI-H226 lung; 92.5% in the assay on NCI-H322M lung; 80.9% in the assay with HOP-62 NSCLC; 82.3% with NCI-H460 lung; 68.3% in the assay with HOP-92 NSCLC. Also, the growth in the assay on NCI-H522 lung was 33.7%; in the assay on A549/ATCC NSCLC, 96.2%; in the assay on 786-0 renal, 78.9%; in the assay on COLO 205 colon, 89.2%; in the assay with DU-145 prostate, 94.1%; with K-562 leukemia it was 29.1%. Further, the growth was 50.7% in the assay with MALME-3M melanoma; 63.7% with MDA-MB-231 breast; 78.1% in the assay on SF-268 CNS; 76.5% in the assay with SF-295 CNS; 52.1% in the assay with SF-539 CNS; 81.3% with UACC-257 melanoma. Also, the growth with M14 melanoma is 72.3%.

For `CC(=O)Oc1ccccc1C(=O)Oc1ccc(C(=O)/C=C/c2ccncc2)cc1`, the growth in the assay on NCI-H23 lung was 36.9%; with NCI-H226 lung, 62.8%; with NCI-H322M lung it was 66.5%; in the assay on HOP-62 NSCLC, 83.4%; in the assay on NCI-H460 lung, 35.6%; with HOP-92 NSCLC it was 94.1%. Further, the growth is 59.1% with NCI-H522 lung; 81% in the assay with A549/ATCC NSCLC; 53.2% with 786-0 renal; 40.4% with COLO 205 colon; 46.2% in the assay on DU-145 prostate; 11.6% in the assay on K-562 leukemia. In addition, the growth with MALME-3M melanoma was 86.2%; in the assay with MDA-MB-231 breast it was 40.8%; with SF-268 CNS, 75%; with SF-295 CNS, 59.1%; in the assay on SF-539 CNS it was -35.6% (active); in the assay on UACC-257 melanoma it was 94.9%. For the same molecule, the growth in the assay with M14 melanoma was 47.6%.

With `COc1ccc(C(=O)/C=C/c2cc(F)cc(C(F)(F)F)c2)cc1S(N)(=O)=O`, the growth in the assay with NCI-H23 lung is -74.8% (active); in the assay with NCI-H226 lung it was -29.3% (active); with NCI-H322M lung, -3.66% (active); with HOP-62 NSCLC, -47.4% (active); in the assay on NCI-H460 lung, -25.3% (active); in the assay on HOP-92 NSCLC, -9.39% (active). In addition, the growth in the assay with NCI-H522 lung was -79.6% (active); in the assay on A549/ATCC NSCLC it was 3.37% (active); with 786-0 renal, -81% (active); in the assay with COLO 205 colon, -53.1% (active); in the assay with DU-145 prostate, 14.1%; in the assay with K-562 leukemia, 5.44% (active). In addition, the growth is -64.2% (active) with MALME-3M melanoma; -90.5% (active) in the assay on MDA-MB-231 breast; 20.8% in the assay on SF-268 CNS; -47.5% (active) in the assay with SF-295 CNS; -77.8% (active) in the assay with SF-539 CNS; -9.77% (active) in the assay with UACC-257 melanoma. Besides, the growth in the assay on M14 melanoma is -68.4% (active).

For the molecule `O=C(CNc1nc(-c2ccccc2)cs1)Nc1ccc(Br)cc1`, the growth is -90.8% (active) with NCI-H23 lung; -58.6% (active) in the assay on NCI-H226 lung; -99.5% (active) in the assay on NCI-H322M lung; -78.8% (active) in the assay on HOP-62 NSCLC; -61.5% (active) in the assay on NCI-H460 lung; -71.5% (active) in the assay with HOP-92 NSCLC. Besides, the growth is -77.8% (active) in the assay with NCI-H522 lung; -82.3% (active) with A549/ATCC NSCLC; -73.2% (active) in the assay on 786-0 renal; -77.4% (active) with COLO 205 colon; -92.3% (active) in the assay on DU-145 prostate; 6.7% (active) in the assay with K-562 leukemia. Besides, the growth was -82.4% (active) with MALME-3M melanoma; -92.5% (active) in the assay on MDA-MB-231 breast; -12.5% (active) in the assay with SF-268 CNS; -97.5% (active) with SF-295 CNS; -98.3% (active) in the assay on SF-539 CNS; -73.8% (active) with UACC-257 melanoma. Further, the growth in the assay with M14 melanoma was -86.5% (active).

Turning to `COc1ccc(/C(CSc2nnc(-c3c[nH]c4ccccc34)n2-c2ccccc2)=N/O)cc1`, the growth in the assay with NCI-H23 lung is 41.6%; in the assay on NCI-H226 lung, 18.2%; in the assay with NCI-H322M lung it was 36.4%; with HOP-62 NSCLC, 45%; with NCI-H460 lung, 17.3%; in the assay on HOP-92 NSCLC, 28.2%. Further, the growth in the assay on NCI-H522 lung was 36.5%; with A549/ATCC NSCLC, 34.2%; with 786-0 renal it was 59.7%; in the assay with COLO 205 colon, 36.3%; in the assay with DU-145 prostate it was 43%; with K-562 leukemia, 18.7%. The growth was 73.1% in the assay on MALME-3M melanoma; 60.7% in the assay with MDA-MB-231 breast; 48.5% in the assay on SF-268 CNS; 21% in the assay on SF-295 CNS; 57.3% in the assay with SF-539 CNS; 50.1% in the assay on UACC-257 melanoma. For the same molecule, the growth with M14 melanoma was 28.9%.

On to `O=c1c2ccccc2nc(COc2ccccc2)n1/N=C/c1ccc(F)cc1`, for which the growth was 85.6% in the assay on NCI-H23 lung; 78.9% with NCI-H226 lung; 96.6% in the assay on NCI-H322M lung; 105% with HOP-62 NSCLC; 85.4% with NCI-H460 lung; 100% in the assay with HOP-92 NSCLC. The growth is 81.8% with NCI-H522 lung; 86.2% in the assay with A549/ATCC NSCLC; 89.4% in the assay on 786-0 renal; 114% with COLO 205 colon; 91.4% with DU-145 prostate; 69.8% in the assay with K-562 leukemia. Also, the growth in the assay with MALME-3M melanoma was 115%; in the assay on MDA-MB-231 breast it was 88%; in the assay with SF-268 CNS, 99.7%; with SF-295 CNS, 89.4%; in the assay on SF-539 CNS, 89.6%; with UACC-257 melanoma, 99.8%. The growth in the assay with M14 melanoma was 98.8%.

The record behind these values is PubChem BioAssay (NCI).
